# Reference: PubChem BioAssay AID1117319 (Southern Research Institute, 2015)
# Screen size: about 260,000 compounds; about 1,500 (0.58%) were called active. Inconclusive results (about 5%) are left out. These entries were drawn from the full list. Results with a measured potency or affinity are listed apart. Values without a mark were called inactive.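 How the source made its calls: active means inhibition above a set limit at one or more doses, reproduced on every date tested; inconclusive means results disagree between test dates, or hit never tested in dose response; inactive means the rest.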
# Target: Virion infectivity factor (Human immunodeficiency virus type 1 group M subtype B (isolate BH10)) + Virion infectivity factor (Human immunodeficiency virus type 1 group M subtype B (isolate BRU/LAI)) + Virion infectivity factor (Human immunodeficiency virus type 1 group M subtype B (isolate PCV12)) + Virion infectivity factor (Human immunodeficiency virus type 1 group M subtype B (isolate HXB2)) + DNA dC->dU-editing enzyme APOBEC-3G (Homo sapiens) (UniProt P69720+P69721+P69722+P69723+Q9HC16)
# Experiment: inhibitors of Vif binding to APOBEC3G peptide, primary screen, biochemical, TR-FRET, GST-Vif 1-94, biotin-A3G peptide, dose response retest (AID 1117319);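 further: Vif residues 1-94 fused to GST binding biotinylated APOBEC3G peptide 110-148; 0% = full assay without inhibitor and 100% = GST in place of GST-Vif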
# Conditions: stronger effect = higher value
row,SMILES,inhibition [%]
1,COc1ccc(NC(=O)CN(C)C(=O)c2sc3ccccc3c2Cl)cc1,1.23
2,CS(=O)(=O)N(Cc1ccccc1)c1ccc(C(=O)NCc2ccccc2)cc1,25
3,C/C(=N\Nc1ccc(S(N)(=O)=O)cc1[N+](=O)[O-])c1ccco1,-3.09
4,O=C1OC(c2ccc(Cl)cc2)=C/C1=C/c1cccnc1,1.36
5,COC(=O)C1=C(C)NC(C)=C(C(=O)OC)C1c1ccc(NC(C)=O)cc1,-1.45
6,Cc1ccc(NC(=O)c2ccc(Cl)nc2)cc1,16.1
7,O=C(Nc1ccc(Cl)c(Cl)c1)c1ccc(Cl)c(Cl)c1,22.2
8,Cc1ccnc(NC(=O)c2cccc(S(=O)(=O)NCc3ccccc3)c2)c1,-2.28
9,COc1cccc(-n2nnc3c(=O)n(Cc4ccc(Br)cc4)cnc32)c1,-0.95
10,O=C(OCC(=O)c1cccs1)c1ccc(NC(=O)c2ccco2)cc1,13.8
11,CC1(NC(=O)CC[N+](C)(C)CCO)CS(=O)(=O)CC1S(=O)(=O)[O-] (stereo unspecified),11.7
12,CCCC[N+](C)(C)CCC(=O)NC(C)(C)CS(=O)(=O)[O-],17.8
13,CC(=O)Nc1ccc(/C(C)=N/NS(=O)(=O)c2ccccc2)cc1,-13.2
14,Cc1ccc(CN2CCSc3ccc(C(=O)NCc4ccco4)cc32)cc1,-7.52
15,O=C1NC(=S)SC1=C1CCCCCC1,16.7
16,CN1C(=O)C(=C2CCCCCC2)SC1=S,4.5
17,O=C(Cn1ncc2c(=O)oc3ccccc3c21)NCCc1ccsc1,-2.92
18,COC(=O)[C@@]1(C)[C@H]2C(=O)N(Cc3ccccc3)C(=O)[C@H]2[C@H]2CN(C)C(=NC3CCCCC3)N21,-5.32
19,COCCn1c(SCC(=O)Nc2sccc2C(N)=O)nnc1-c1ccncc1,-0.42
20,O=C(O)c1cnn2c(C(F)(F)F)cc(-c3ccco3)nc12,23
21,CCOC(=O)c1cnn2c(C(F)(F)F)cc(-c3ccco3)nc12,17
22,CC(=O)c1cn(N(C)c2ncc(C(F)(F)F)cc2Cl)c(=O)[nH]c1=O,-1.96
23,CCOc1ccccc1C(=O)NCC(=O)NNC(=O)c1cccc(S(=O)(=O)Nc2ccc(OC)cc2)c1,-2.98
24,O=C(Nc1ccccc1)N1CCCC2CCCCC21 (stereo unspecified),7.94

row,SMILES,inhibition [%]
1,CC(C)C(=O)Nc1cccc(C(=O)N2CCCCC2C)c1 (stereo unspecified),12.2
2,CCC(C)N1CCN(S(=O)(=O)c2ccc(NC(C)=O)cc2)CC1 (stereo unspecified),-5.24
3,Cn1c(=O)c2c(nc(CN3CCN(C(=O)c4ccco4)CC3)n2Cc2ccc(Cl)cc2)n(C)c1=O,-6.63
4,O=C(COc1ccccc1)N1CCN(S(=O)(=O)c2ccc(Cl)cc2)CC1,11.7
5,COc1ccc(OCC(=O)N2CCN(S(=O)(=O)c3ccc(Cl)cc3)CC2)cc1,0.42
6,Cn1c(N)c(C(=O)COC(=O)Cc2ccc(Cl)cc2)c(=O)n(C)c1=O,0.17
7,CCS(=O)(=O)c1ccc2c(c1)N(S(C)(=O)=O)CC(C(=O)NN)O2 (stereo unspecified),-7.03
8,Cc1ccc2nc(SCC(=O)N3CCN(c4ccccc4)CC3)[nH]c2c1,-0.39
9,O=C(CCN1C(=O)c2cccc([N+](=O)[O-])c2C1=O)Nc1nccs1,-4.6
10,NC(=O)C1CCN(c2ccc([N+](=O)[O-])cc2Cl)CC1,12.1
11,O=[N+]([O-])c1ccc(N2CCN(c3ccccc3O)CC2)c(Cl)c1,-0.29
12,N#Cc1csc(CCNC(=O)c2ccccc2)n1,-7.18
13,Nn1c(SCc2ccccc2)nnc1-c1ccco1,2.72
14,Clc1ccccc1CSc1ncccn1,-2.52
15,CSc1nnc(-c2ccco2)n1-c1ccccc1,5.76
16,c1ccc(CSc2n[nH]c(-c3ccco3)n2)cc1,28.1
17,CSc1ccc(-c2ccco2)nn1,11.8
18,Nc1cc(N)nc(SCc2ccccc2Cl)n1,0.21
19,CCC(C)[C@H]1CNC(=S)N1CCC12CC3CC(CC(C3)C1)C2 (stereo partly specified),28.7
20,Cc1ccc(N(CC(=O)NCc2ccc3c(c2)OCO3)S(=O)(=O)c2c(C)noc2C)cc1,1.33
21,CCc1ccc(-c2nc(CS(=O)CC(=O)NCCN3CCCCCC3)c(C)o2)cc1 (stereo unspecified),-8.11
22,CC1CN(C(c2cccs2)c2sc3ncnn3c2O)CC(C)O1 (stereo unspecified),-3.12
23,O=S(=O)(/N=C(/Nc1cccc2ccccc12)c1ccccc1)c1ccc(Br)cc1,3.03
24,CCOC(=O)N1CCC(N2CCN(S(=O)(=O)c3ccc(C)cc3)CC2)CC1,3.57

row,SMILES,inhibition [%]
1,CCCCC(=O)Nc1ccc(Br)cn1,-2.24
2,CCCCCCC(=O)Nc1ccc(Br)cn1,22.8
3,C/C(=N/NC(=O)c1ccccc1)c1ccc(NC(=O)C(F)(F)F)cc1,1.31
4,Cc1ccc(OCC(O)CNCc2ccc(F)cc2)cc1 (stereo unspecified),4.08
5,O=C(Nc1ccc(CN2CCCCC2)cc1)c1cccc(F)c1,-2.63
6,O=C(CSc1nc2ccccc2n1CCc1ccccc1)NC1CC1,16.5
7,COc1ccc(C(=O)CSc2nc3ccccc3n2CC(=O)c2ccccc2)cc1,2.41
8,CC(=O)Nc1ccc(NC(=O)[C@@H](NC(=O)c2ccccc2F)C(C)C)cc1,2.31
9,CCC(C)[C@H](NC(=O)Nc1ccccc1F)C(=O)OC (stereo partly specified),85.4
10,COc1ccc(NC(=O)Nc2cccs2)cn1,9.16
11,Cc1cc(F)ccc1S(=O)(=O)Nc1ccccc1C(=O)Nc1ncn[nH]1,-4.68
12,Cc1cc(F)ccc1S(=O)(=O)Nc1ccccc1C(=O)Nc1ccccc1-c1nc2ccccc2[nH]1,16.7
13,COc1ccccc1NC(=O)C(C)OC(=O)CN1C(=O)C2CC=CCC2C1=O (stereo unspecified),-6.25
14,COc1ccc(CCN2CC(C(=O)N(C)CCn3nc(C)cc3C)CCC2=O)cc1 (stereo unspecified),6.02
15,Cc1cc(C)n(Cc2ccc(C(=O)O)cc2)n1,-1.33
16,Cc1cc(C(=O)O)ccc1-n1c(C)cc(C=C2C(=O)c3ccccc3C2=O)c1C,-10.7
17,Cc1ccc(C)n1-c1ccc(C(=O)NN)cc1,-3.66
18,Cc1cc(N)ccc1-n1c(C)ccc1C,15.6
19,CCc1ccc(C(=O)O)cc1,0.16
20,Cc1ccc(C)n1-c1cccc(C(=O)Nc2ccccc2)c1,18.2
21,Cc1ccc(-c2ccccc2)n1-c1ccc(C(=O)O)cc1,-4.6
22,Cc1ccc(-c2ccccc2)n1-c1cccc(C(=O)O)c1,0.87
23,Cc1cc(C)cc(NC(=O)CCNS(=O)(=O)c2ccc3c(c2)oc(=O)n3C)c1,17.7
24,CC1CC(C)(C)NC(=S)N1CCCC(=O)Nc1ccc(Br)cc1 (stereo unspecified),-9.53

row,SMILES,inhibition [%]
1,O=C(NC1CCCCC1)C12CC3CC(CC(Cl)(C3)C1)C2,9.37
2,COc1ccc(O)c(CN2CC3CCC(CC3)C2)c1,4.35
3,COc1ccc(N2CCN(C(=O)COC(=O)CNC(=O)c3ccccc3)CC2)cc1,3.12
4,CC1(C)NC(=O)N(CC(=O)NNC(=O)c2ccccc2F)C1=O,-5.82
5,FC(F)(F)c1cnc(N2CCN(C(=S)NCc3ccccc3)CC2)c(Cl)c1,-5.24
6,COc1cc2[nH]c3c(=O)n(N)c(=O)[nH]c3c2cc1OC,-6
7,O=[N+]([O-])c1ccccc1S(=O)(=O)NC1CCCCCCC1,8.73
8,O=[N+]([O-])c1ccccc1S(=O)(=O)Nc1ncccn1,5.53
9,CCN(C(=O)COC(=O)c1oc2ccc(OC)cc2c1C)C1CCCCC1,-5.77
10,CC1CCCN(C(=O)NC(=O)c2ccc(Cl)cc2)C1 (stereo unspecified),-0.86
11,Cc1cc(C)cc(NC(=O)CCNS(=O)(=O)c2cc(Br)cnc2N)c1,-18.9
12,Cc1ccc(NC(=O)CCNS(=O)(=O)c2cc(Br)cnc2N)cc1Cl,5.11
13,O=C(COC(=O)CCCSc1nc2ccccc2[nH]1)Nc1cccc(F)c1,-3.43
14,COC(=O)c1ccc(Cn2nnc3ccccc32)cc1,26.1
15,Cc1ccc(S(=O)(=O)N2C(=O)CCC2C(N)=O)cc1 (stereo unspecified),-11.2
16,O=C(C1CCCO1)N1CCC(O)(c2ccccc2)CC1 (stereo unspecified),-9.62
17,O=C(C1CCCO1)N1CCN(C(=S)NC2CC2)CC1 (stereo unspecified),-5.45
18,Cc1c(C)c(C)c(CN2CCSCC2)c(C)c1C,21.2
19,CC(C)CN(C(=O)CN1CCN(c2ccc([N+](=O)[O-])cc2)CC1)c1c(N)n(CC(C)C)c(=O)[nH]c1=O,13.2
20,CCN(C(=O)CN1CCN(c2ccc(OC)cc2)CC1)c1c(N)n(Cc2ccccc2)c(=O)[nH]c1=O,20.7
21,CC(=O)c1ccc(N2CCN(CC(=O)N(CC(C)C)c3c(N)n(CC(C)C)c(=O)[nH]c3=O)CC2)cc1,19.2
22,CCN(C(=O)CN1CCN(c2ccccc2)CC1)c1c(N)n(Cc2ccccc2)c(=O)[nH]c1=O,-6.89
23,Cc1cc(C(C)(C)C)oc1C(=O)N(CC(=O)NC1CCCC1)Cc1ccc(F)cc1,0.27
24,CCOC(=O)C1(Cc2cccc(F)c2)CCN(Cc2ccon2)CC1,-4.55
